# BRCA1 expr up: activators of BRCA1 expression. Potency, µM (doses to about 46.1 µM), for the others: at the top dose activation, hits mostly activators. MCF7-BRCA1-FFLuc reporter, luminescence, 48 h; response scale: scaled: vehicle 0%, 10 µM genistein 100%. 380,000 tested, 1.1% active; also: nearly all actives have a fitted effect of over 80% in size
#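 First, MCF7-BRCA1-FFLuc cells (2000/well) attach for 2 h; next, compounds are pin-added and incubated 48 h at 37 °C; finally, luciferase reagent is added and luminescence read after 15 min.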
# GLP-1R inv ag: inverse agonists of human GLP-1 receptor | P43220 | HEK293 GLP-1R CRE-luciferase, luminescence, 24 h; GLP-1R form is constitutively active | Potency, µM (series often up to 38.3 µM), inactives show at the highest dose activity change, negative = inhibition, hits mostly inhibitors | 410,000 tested, 1.6% active; also: % is scaled to controls: 0 for no effect and ±100 for the full control effect; nearly all actives have a fitted effect of over 55% in size
# Target sequence (P43220 whole entry, looked up): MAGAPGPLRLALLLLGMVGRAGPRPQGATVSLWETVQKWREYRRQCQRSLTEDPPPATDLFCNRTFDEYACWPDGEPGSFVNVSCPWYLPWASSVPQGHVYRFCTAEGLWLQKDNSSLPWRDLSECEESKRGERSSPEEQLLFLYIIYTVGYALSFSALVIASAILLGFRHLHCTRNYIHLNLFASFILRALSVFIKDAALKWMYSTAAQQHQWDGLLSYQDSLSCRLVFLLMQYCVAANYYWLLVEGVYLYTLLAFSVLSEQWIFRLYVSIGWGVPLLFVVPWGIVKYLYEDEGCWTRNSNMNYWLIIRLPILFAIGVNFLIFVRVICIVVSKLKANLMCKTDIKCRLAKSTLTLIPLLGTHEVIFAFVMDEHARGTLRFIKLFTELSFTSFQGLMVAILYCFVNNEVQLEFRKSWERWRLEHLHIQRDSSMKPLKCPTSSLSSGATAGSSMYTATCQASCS
#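 GLP-1R inverse agonism mode: basal reporter luminescence in engineered HEK293 cells measured after one day of compound exposure at 37 deg C, with a 12 min room-temperature detection step.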
# GLP1R cytotox: cytotoxicity counter-screen for GLP-1 receptor inverse agonists; HEK293 cAMP-luciferase reporter cells, luminescence, 24 h; Potency, µM (titrated, usually from 38.3 µM), inactives show at the top dose activity change, negative = inhibition, actives largely listed as inhibitors; 410,000 tested, 0.13% active; AID 624418;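 also: loss of luciferase light is scored as toxicity; % is scaled to controls: 0 for no effect and ±100 for the full control effect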
#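 Cells in DMEM/10% Nu serum/1% pen-strep, 1536-well format. Pre-incubated 12 h, dosed with 23 nL compound, incubated a further 24 h. Luciferase detection, 12 min at room temp, luminescence.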
# GLP1R ag: activates the human GLP-1 receptor; P43220; HEK293 GLP-1R CRE-luciferase, luminescence, 4-6 h; cells express a hypersensitive GLP-1R form; Potency, µM (doses to about 45.6 µM), without a hit: at the top dose activation, usual class: activators; 380,000 tested, 0.007% active; also: % of control where 0% means no effect
# Numbers without * were called inactive; u = inconclusive; x = no result shown; [ ] = another dose, or the depositor's remark. Rows were chosen to be rich in hits. Some 2.6% of all compounds tested hit in one or more screens of this group. Calls follow the shape of the dose curve; as a rule, active = well fitted curve in the direction sought with a large enough effect; inconclusive = small, poorly fitted or top-dose-only effect, or another doubt; inactive = no such curve, though single readings can be large; an effect the other way counts as inactive or inconclusive. Potency is read from the fitted curve at half-maximal effect.
SMILES,BRCA1 expr up,GLP-1R inv ag,GLP1R cytotox,GLP1R ag
COc1cc(F)ccc1-c1cc(C(=O)NCc2cccc(Cl)c2)[nH]n1,14.3%,u,-2.7%,11.1%
c1ccc2nc(N3CCCC3)c(N3CCCCC3)nc2c1,-12.0%,11.2µM*,8.8%,13.4%
Cc1oncc1-c1cn2ccccc2n1,11.2%,17.2%,-9.7%,-6.6%
CCCNC(=S)Nc1cc2oc3ccccc3c2cc1OC,38.8%,8.91µM*,-14.5%,-5.5%
O=C(O)Cn1c(SCc2ccccc2)nc2ccccc21,38.3%,20.5%,9.8%,25.1%
Cn1c(=NC(=O)CCS(=O)(=O)c2ccccc2)sc2cc(F)ccc21,-20.6%,12.5%,-0.5%,14.9%
Cc1ccc(N2C(=O)CS(=O)(=O)C23C(=O)N(Cc2ccc(Cl)cc2)c2ccccc23)cc1C (stereo not drawn),-10.8%,-21.3%,-2.5%,3.1%
CCCCNS(=O)(=O)c1ccc(NC(=O)C(Sc2ccccc2)c2ccccc2)cc1 (stereo not drawn),-77.4%,4.47µM*,-11.8%,-5.0%
CCCCNC(=O)C[C@@H]1C[C@@]2(C(=O)OCC)CCC=C2N(CCC2=CCCCC2)C1=O,-5.2%,-0.1%,17.6%,-1.4%
O=C(CNC(=O)C1COc2ccccc2O1)N/N=C\c1ccc(Br)cc1 (stereo not drawn),11.8%,10µM*,3.1%,13.1%
CCOC(=O)C(=NC(C)CC)NNc1cccc(C(F)(F)F)c1 (stereo not drawn),-49.6%,u,1.9%,3.4%
CCc1cc(/C=C/c2ccnc3ccccc23)ccc1N(C)C,-22.7%,x,x,x
COC(=O)c1ccc(/C(O)=C(\C#N)c2nc3ccccc3s2)cc1,5.01µM*,0.0%,4.5%,2.5%
C/C(=N/NC(=O)c1ccc(C(C)(C)C)cc1)c1ccccn1,-63.8%,2.51µM*,u,u
O=C(NCCCN1CCN(c2ccccc2F)CC1)c1ccc2nc(CCc3ccccc3)oc2c1,x,u,-17.9%,x
COc1ccc(CN(C)C(c2ccccc2)c2nnnn2-c2ccccc2C)c(OC)c1C (stereo not drawn),-49.0%,10µM*,1.1%,2.3%
C=CCNC(=O)c1onc(CSc2ccc(Cl)cc2)c1C(=O)NCC=C,-2.6%,12.6µM*,u,31.8%
C=C[C@]1(C)C[C@@H](OC(=O)CO)[C@]2(C)C(C)CC[C@]3(CCC(=O)[C@H]32)[C@@H](C)[C@@H]1O (stereo partly drawn),x,x,x,-0.4%
Clc1ccc(-c2nnc(-c3ccc4ccccc4c3)o2)cc1,2µM*,16.4%,-0.2%,0.7%
COc1ccc(S(=O)(=O)n2nc(-n3c(C)ccc3C)c3c(F)cccc32)cc1OC,-54.4%,10µM*,27.8%,-0.5%
COc1cccc(/C=C2/SC(=S)N(CC(=O)Nc3nccs3)C2=O)c1,5.4%,x,x,x
Cc1cccc(NC(c2cccc(Cl)c2)c2ccc3cccnc3c2O)n1 (stereo not drawn),x,u,5.2%,x
O=C(NCc1ccco1)c1ccc2ccccc2c1,11.2µM*,2.9%,0.2%,1.5%
CCOc1ccc(NC(=O)c2cc3c(=O)n4cccc(C)c4nc3s2)cc1,x,8.5%,2.9%,x
Cc1c(C(=O)NCC(c2ccco2)N2CCCC2)sc2ccccc12 (stereo not drawn),-67.7%,8.91µM*,-1.4%,12.7%
SMILES,BRCA1 expr up,GLP-1R inv ag,GLP1R cytotox,GLP1R ag
CCOC(=O)[C@]12CCCC=C1N(Cc1ccc(Cl)cc1Cl)C(=O)[C@H](CC(=O)N1CCC(c3ccccc3)CC1)C2,0.0%,11.1%,4.9%,-3.6%
O=C(Cc1cccs1)NCc1cccc(Br)c1,3.98µM*,-23.1%,4.6%,-9.3%
O=C(NCCS(=O)(=O)NCc1ccccn1)c1ccccc1,-3.7%,14.2%,8.5%,-8.5%
Clc1cccc(-c2nc3ccccn3c2Nc2ccc3c(c2)OCCO3)c1,x,6.31µM*,-6.5%,x
O=C(COC(=O)C1CCN(S(=O)(=O)c2ccccc2C(F)(F)F)CC1)NCc1ccc(F)cc1,u,-1.9%,9.2%,4.9%
Cc1c(Cl)cccc1Nc1nc(N)nc(CSc2ncccn2)n1,10µM*,0.0%,3.1%,11.8%
Cc1cc(CN(C)C(=O)CCc2nnc(Cc3cccc(C(F)(F)F)c3)o2)on1,u,75.8%,1.5%,25.3%
Fc1cccc(-c2csc(-c3ccno3)n2)c1,-26.9%,18.0%,-3.1%,13.7%
CC(C)(C)c1cc(C(=O)NCCN2CCCC2)cc(C(C)(C)C)c1,-23.9%,12.6µM*,0.0%,0.0%
CCN(CC)CCCOc1cc2nc(N3CCCN(C)CC3)nc(NC3CCN(C)CC3)c2cc1OC,-27.3%,x,x,x
O=C(Nc1cccc([N+](=O)[O-])c1)c1ccc2c(c1)OCCO2,12.6µM*,-29.5%,6.3%,0.9%
Cc1c(N=C/C=C2\N(C)c3ccccc3C2(C)C)c(=O)n(-c2ccccc2)n1C,-1.8%,u,2.24µM*,0.8%
COc1ccc(Cn2c(SCC(=O)N3CCN(c4ccc(F)cc4)CC3)nc3ccccc32)cc1,x,-21.0%,-9.7%,x
Cc1ccc(CNC(=O)CN(c2ccc(Cl)cc2Cl)S(=O)(=O)c2ccccc2)cc1,x,10µM*,-10.4%,x
Cc1onc(-c2ccccc2Cl)c1C(=O)OCC(=O)N1CCCc2ccccc21,-26.1%,10µM*,-22.7%,5.3%
Cc1ccccc1Nc1nc(N)nc(COC(=O)c2ccco2)n1,3.98µM*,29.5%,17.8%,12.2%
C/C(=N\NC(=O)c1cc2c(s1)CCC(C)C2)c1ccncc1 (stereo not drawn),55.2%,37.1%,1.5%,14.1%
CCSc1ncc(Cl)c(C(=O)N(Cc2ccccc2)c2ccc(OC)cc2)n1,x,5.62µM*,-12.5%,x
O=c1c2c3c(sc2n(Cc2cc(=O)n4ccccc4n2)c(=O)n1-c1ccc(Cl)cc1)CCC3,x,5.2%,0.4%,x
CC(C)Oc1ccc(C(=O)Nc2ccc3oc(-c4ccncc4)nc3c2)cc1,x,8.2%,2.0%,x
Fc1cccc(/C=N/NC(=S)Nc2ccccc2Cl)c1,88.6%,u,2.82µM*,-6.6%
CC1CCc2c(C(=O)NCc3ccccn3)csc2C1 (stereo not drawn),11.2µM*,4.5%,7.1%,8.9%
COCCCNC(=O)CSc1nc2c(sc3ccccc32)c(=O)n1CCc1ccc(OC)c(OC)c1,3.9%,2.1%,-4.4%,0.3%
Cc1ccc(-c2cc(N)n(-c3ccc(C)cc3)n2)cc1,10µM*,u,-2.0%,-5.4%
Nc1c(C(=O)N2CCCC2)sc2nc(-c3ccccc3)ccc12,5.62µM*,62.2%,434.5%,u
SMILES,BRCA1 expr up,GLP-1R inv ag,GLP1R cytotox,GLP1R ag
CC(=O)N(C)c1ccc(NC(=O)c2ccco2)cc1,6.31µM*,10.7%,-7.2%,-6.1%
COc1ccc(-c2nnc(SCC(=O)N(C)Cc3ccccc3)o2)cc1OC,2.8%,5.0%,-2.4%,x
CCCc1cc(=O)n2[nH]c(-c3ccc(C)cc3)cc2n1,1.41µM*,-19.1%,-6.7%,-5.3%
COc1cc2c(NC3CCN(C)CC3)nc(N3CCCN(C)CC3)nc2cc1OCc1ccccc1,-59.1%,x,x,x
COc1ccc(OCC(=O)Nc2ccc(-c3nc4cc(C)c(C)cc4o3)cc2)cc1,-28.0%,4.0%,-4.8%,x
CN(C)/C=C1\N=C(c2ccc3c(c2)OCO3)OC1=O,7.94µM*,9.8%,-4.9%,-12.4%
O=C(c1cccc2ccccc12)N1CCN(Cc2ccccc2F)CC1,-13.8%,u,-4.9%,-5.8%

# Bioassay records from PubChem.
